Among all 39,000 compounds or so, about 500 (1.3%) were called active. For the sample, actives were picked, then their nearest neighbours and some compounds at random.

The test system of the experiment is S. aureus RN4220. Kind of experiment: growth inhibition call (relative growth <= 0.2). To be noted: 50 µM.
Take `C[C@@H]1CN([C@H](C)CO)C(=O)Cc2cc(NS(=O)(=O)c3ccccc3)ccc2O[C@H]1CN(C)CC1CC1`: the growth inhibition call is “inactive”. The value for `Nc1ncn(C[C@@H](O)CO)c2nc(Br)nc1-2` was “inactive”; that for `C[C@@H]1CN([C@@H](C)CO)C(=O)Cc2cc(NC(=O)Cn3cnnn3)ccc2O[C@H]1CN(C)S(=O)(=O)c1cccs1` was “inactive”. The result for `Cc1cccc2c3c(ccc12)C1=C(C(=O)C3=O)C(C)CO1` (stereo not drawn) reads “active”. Take `CO[C@@H]1CN(C)C(=O)c2ccc(NC(=O)C3CC3)cc2OC[C@@H](C)N(C(=O)Nc2ccc(C(F)(F)F)cc2)C[C@H]1C`: the growth inhibition call is “inactive”.

For the compound `CO[C@@H]1CN(C)C(=O)c2ccc(NS(C)(=O)=O)cc2OC[C@H](C)N(C(=O)C2CCCCC2)C[C@@H]1C`, the growth inhibition call was “inactive”. The value for `C[C@@H]1CN([C@@H](C)CO)C(=O)c2cc(NS(C)(=O)=O)ccc2O[C@@H]1CN(C)C(=O)Nc1ccc2c(c1)OCO2` was “inactive”; that for `O=C(N[C@H](c1ccc(Cl)cc1)c1ccccn1)C1CCN(CCOc2ccc(Cl)cc2Cl)CC1` was “active”; that for `C[C@@H]1CCCCO[C@H](CN(C)C(=O)Cc2ccccc2)[C@@H](C)CN([C@@H](C)CO)C(=O)c2cc(NC(=O)C3CCCCC3)ccc2O1` was “inactive”. The value for `C[C@@H]1CCCCO[C@@H](CN(C)S(=O)(=O)c2ccc(Cl)cc2)[C@@H](C)CN([C@H](C)CO)C(=O)c2cc(NC(=O)Nc3ccc(C(F)(F)F)cc3)ccc2O1` was “inactive”. The value for `O=C(C[C@H]1CC[C@H]2[C@@H](COC[C@@H](O)CN2C(=O)Nc2ccc(Cl)cc2)O1)NCCc1ccncc1` was “inactive”. In the case of `COc1cccc(C#Cc2cnc3c(c2)C(=O)N([C@@H](C)CO)C[C@@H](C)[C@@H](CN(C)C(=O)C2CCOCC2)O3)c1`, the growth inhibition call is “inactive”. The value for `CN(C)CCC=C1c2ccccc2COc2ccccc21.Cl` was “inactive”; that for `CCCC#Cc1ccc2c(c1)O[C@@H](CN(C)C(=O)c1cnccn1)[C@@H](C)CN([C@@H](C)CO)S2(=O)=O` was “inactive”. The result for `CC(C)N1C[C@H](C)[C@@H](CN(C)Cc2ccc(Oc3ccccc3)cc2)Oc2c(NC(=O)C3CCNCC3)cccc2C1=O` reads “active”; that for `C=CCOC(=O)[C@H]1[C@@H]2C(=O)O[C@@H](c3ccccc3)[C@@H](c3ccccc3)N2[C@@H](c2ccc(OCCOC(=O)[C@@H]3C[C@@H]4C(=O)N[C@@H](CC(C)C)C(=O)N4[C@@H]3c3ccc(O)cc3)cc2)[C@]12C(=O)Nc1ccccc12`, “inactive”. The value for `C[C@H]1CN([C@@H](C)CO)C(=O)CCCn2nncc2CO[C@H]1CN(C)C(=O)Nc1cccc(C(F)(F)F)c1` was “active”; that for `O=C(C[C@@H]1C[C@@H]2c3cc(NS(=O)(=O)c4ccc(F)cc4)ccc3O[C@@H]2[C@H](CO)O1)NCc1cccc(F)c1` was “inactive”; that for `CC1c2cccc(O)c2C(=O)C2=C(O)C3(O)C(=O)C(C(N)=O)=C(O)C(N(C)C)C3C(O)C21.Cl` (stereo not drawn) was “inactive”. On to `CN(C)c1cc(CNCC(C)(C)C)c(O)c2c1C[C@H]1C[C@H]3[C@H](N(C)C)C(=O)[C@H](C(N)=O)C(=O)[C@@]3(O)C(=O)[C@@H]1C2=O`, for which the growth inhibition call is “active”. For `C[C@@H]1CN([C@H](C)CO)C(=O)CCCn2nncc2CO[C@@H]1CN(C)C(=O)Nc1ccc(C(F)(F)F)cc1`, the growth inhibition call was “inactive”.

With `COc1ccc(S(=O)(=O)N2C[C@H](O)COC[C@H]3O[C@H](CC(=O)NCCN4CCCCC4)CC[C@@H]32)cc1`, the growth inhibition call was “inactive”. The value for `C[C@@H]1CCCCO[C@H](CN(C)C(=O)Nc2ccc(C(F)(F)F)cc2)[C@H](C)CN([C@H](C)CO)C(=O)c2cc(NS(=O)(=O)c3cn(C)cn3)ccc2O1` was “inactive”; that for `Cn1c(=O)c(F)c(Nc2ccc(I)cc2F)c2c(=O)n(C[C@@H](O)CO)cnc21` was “inactive”; that for `CC(=O)N(C)C[C@@H]1Oc2ncc(C#CC(C)(C)O)cc2C(=O)N([C@@H](C)CO)C[C@@H]1C` was “inactive”. For the compound `O=C(C[C@@H]1CC[C@@H]2[C@H](COC[C@H](O)CN2C(=O)Nc2ccc(Cl)c(Cl)c2)O1)NCc1ccc(Cl)c(Cl)c1`, the growth inhibition call was “inactive”. The result for `COc1ccc(NC(=O)N(C)C[C@H]2Oc3ccc(NS(=O)(=O)c4c(C)noc4C)cc3CC(=O)N([C@@H](C)CO)C[C@@H]2C)cc1` reads “inactive”; that for `C[C@@H](O)c1cccc(C(F)(F)F)c1`, “inactive”; that for `CC(N)O.Cc1cc(CC(C)CC(C)(C)C)n(O)c(=O)c1` (stereo not drawn), “active”. For `O=C(O)c1ccc(S(=O)(=O)N(Cc2ccc(OC(F)(F)F)cc2)c2ncc(C(F)(F)F)cc2Cl)cc1`, the growth inhibition call is “active”. The value for `CN(C)C(=O)CN1CCn2cc(Cn3cncn3)nc2C1` was “inactive”; that for `NNC(=O)c1cc(=S)nc[nH]1` was “inactive”; that for `CCOC(=O)[C@H]1CN(C(C)(C)C)C(=O)C1=O` was “inactive”.

`Nc1ccc(Oc2ccc3ccccc3c2Cl)c(Cl)c1`: the growth inhibition call is “active”. The result for `COc1ccc(C#Cc2ccc3c(c2)O[C@H](CN(C)C(=O)c2ccccn2)[C@H](C)CN([C@@H](C)CO)S3(=O)=O)cc1` reads “inactive”; that for `Cc1cc(Cl)ccc1OCCN1CCN(C(=O)[C@H]2CC[C@@H](N)C2)CC1`, “inactive”. The result for `O=C(C[C@@H]1CC[C@H]2[C@@H](COC[C@H](O)CN2C(=O)Nc2cccc(Cl)c2)O1)NCCCN1CCOCC1` reads “active”. Consider `O=C(C[C@@H]1CC[C@@H]2[C@H](COC[C@H](O)CN2C(=O)Nc2cccc(Cl)c2)O1)NCCCN1CCOCC1`, for which the growth inhibition call is “active”.

In the case of `CCC1OC(=O)C(C)C(OC2CC(C)(OC)C(O)C(C)O2)C(C)C(OC2OC(C)CC(N(C)C)C2O)C(C)(O)CC(C)C2NC(COCCOC)OC(C2C)C1(C)O` (stereo not drawn), the growth inhibition call was “active”. The result for `NC[C@H]1O[C@H](O[C@H]2[C@H](O)[C@@H](O[C@H]3O[C@H](CO)[C@@H](O)[C@H](N)[C@H]3O)[C@H](N)C[C@@H]2N)[C@H](N)C[C@@H]1O` reads “active”; that for `CCOC(=O)CCC(=O)O[C@H]1[C@H](O[C@@H]2[C@@H](C)[C@H](O[C@H]3C[C@@](C)(OC)[C@@H](O)[C@H](C)O3)[C@@H](C)C(=O)O[C@H](CC)[C@@](C)(O)[C@H](O)[C@@H](C)C(=O)[C@H](C)C[C@@]2(C)O)O[C@H](C)C[C@@H]1N(C)C`, “active”. The result for `CCN(CC)CCOc1ccc(C(=C(Cl)c2ccccc2)c2ccccc2)cc1.O=C(O)CC(O)(CC(=O)O)C(=O)O` reads “inactive”; that for `COc1ccc(S(=O)(=O)Nc2ccc3c(c2)C(=O)N([C@H](C)CO)C[C@@H](C)[C@@H](CN(C)C(=O)C2CCCCC2)OCCCC[C@@H](C)O3)cc1`, “inactive”; that for `Cc1cc(O)c(C=O)c(O)c1C(=O)O`, “inactive”. For `C[C@@H]1CN([C@H](C)CO)C(=O)c2cccc(NS(=O)(=O)c3ccccc3)c2O[C@@H]1CN(C)Cc1ccncc1`, the growth inhibition call was “inactive”. Take `C[C@@H]1CCCCO[C@@H](CN(C)Cc2ccccc2)[C@H](C)CN([C@H](C)CO)C(=O)c2cc(NC(=O)Nc3ccccc3)ccc2O1`: the growth inhibition call is “inactive”. For `C[C@@H]1CN([C@H](C)CO)C(=O)c2cccc(NC(=O)CCCCCC(=O)Nc3ccccc3N)c2O[C@@H]1CN(C)Cc1ccc(-c2ccccc2)cc1`, the growth inhibition call is “inactive”. Consider `Clc1ccc(C(Cn2ccnc2)OCc2c(Cl)cccc2Cl)c(Cl)c1.O=[N+]([O-])O` (stereo not drawn), for which the growth inhibition call was “inactive”. The value for `CN(C)C1C(O)=C(C(N)=O)C(=O)C2(O)C(O)=C3C(=O)c4c(O)ccc(Cl)c4C(C)(O)C3CC12.Cl` (stereo not drawn) was “inactive”. The value for `COc1ccc2c3c([nH]c2c1)[C@@H](CO)N(C[C@]13CCN(CC1)C(=O)NC(C)C)C(=O)CN1CCOCC1` was “inactive”. As to `COC(=O)[C@H](Cc1ccc(-n2cc(C(=O)NO)nn2)cc1)N1C[C@](C)(OC)O[C@@H](Cc2ccccc2)[C@H]1/C=C/C1CC1`, the growth inhibition call was “inactive”. In the case of `Cc1noc(C)c1NC(=O)Nc1ccc2c(c1)CC(=O)N([C@H](C)CO)C[C@H](C)[C@H](CN(C)C(=O)Nc1ccc(C(F)(F)F)cc1)O2`, the growth inhibition call is “inactive”. The result for `CC(C)(Sc1cc(C(C)(C)C)c(O)c(C(C)(C)C)c1)Sc1cc(C(C)(C)C)c(OC(=O)CCC(=O)O)c(C(C)(C)C)c1` reads “inactive”; that for `COc1cccc(S(=O)(=O)N[C@@H]2CC[C@H](CC(=O)NC3CCC3)O[C@@H]2CO)c1`, “inactive”. In the case of `C[C@H](CO)N1C[C@H](C)[C@@H](CN(C)C(=O)Nc2ccc(C(F)(F)F)cc2)OCCCC[C@H](C)Oc2ccc(NS(=O)(=O)c3cn(C)cn3)cc2C1=O`, the growth inhibition call is “active”.

Take `C[C@@H]1CN([C@H](C)CO)C(=O)c2cc(NC(=O)c3ccncc3)ccc2O[C@@H]1CN(C)Cc1ccc(C(=O)O)cc1`: the growth inhibition call was “inactive”.

`CN(C)C1C(O)=C(C(N)=O)C(=O)C2(O)C(O)=C3C(=O)c4c(O)cccc4C(C)(O)C3CC12.Cl` (stereo not drawn): the growth inhibition call is “inactive”. For the compound `CCC[C@H]1CN(S(=O)(=O)c2c(C)cc(C)c3nonc23)C[C@@H]1N`, the growth inhibition call is “inactive”. The value for `C[C@@H]1CN([C@H](C)CO)C(=O)c2cc(NC(=O)NC3CCCCC3)ccc2O[C@@H](C)CCCCO[C@@H]1CN(C)S(=O)(=O)c1cccs1` was “inactive”. As to `CC(=O)Oc1cccc(C)c1` [meta-CRESYL ACETATE], the growth inhibition call is “inactive”. With `CC(C)[C@@H](O)C[C@@H](C)O[C@@H]1O[C@H](CO[C@@H]2OC[C@](O)(CO)[C@H]2O)[C@@H](O)[C@H](O)[C@H]1O`, the growth inhibition call was “inactive”. The value for `CO[C@@H](CN(C)C(=O)C1CCOCC1)[C@@H](C)CN(C(=O)Nc1ccc(C(F)(F)F)cc1)[C@@H](C)CO` was “inactive”; that for `OCCc1ccc2c(c1)OCO2` was “inactive”.

The values are drawn from the antibiotic and cytotoxicity screens of Wong et al. (2023).
